PLAP activator – PLAP enzyme activators, biochemical, luminescence, HTS | Alkaline phosphatase, placental type (Homo sapiens), P05187 | purified PLAP enzyme, luminescent substrate read-out; stronger effect = higher value | activation fold at 20 µM | 1.2% of 96,000 active | AID 696, 2007; in the data active means activation fold above about 2
Cav3 T inh – Cav3.2 calcium influx blockers – cell-based, Fluo-4 calcium fluorescence, FDSS, MLSMR library, primary screen. Voltage-dependent T-type calcium channel subunit alpha-1H (Homo sapiens), O95180. Cav3.2-expressing cells; stronger effect = lower value. B-score at 10 µM. 4% of 100,000 active. AID 449739, 2010;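 active means single-dose well whose peak fluorescence ratio is a statistical outlier from its plate by either plate-standardised score or position-corrected B-score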
hDAT+cocaine – changed hDAT dopamine uptake under cocaine IC80, either direction, primary screen, cocaine antagonist project, cell-based, LLC-PK1 hDAT, [14C]-dopamine uptake, MLSMR; Sodium-dependent dopamine transporter (Homo sapiens), Q01959; B-score at 10 µM; LLC-PK1 hDAT cells, [14C]-dopamine uptake with cocaine IC80; actives deviate in either direction; 1.3% of 110,000 active;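 active means Z score or B-score, a plate-position-corrected score, falls beyond the plate's 99.7% confidence bounds, in either direction; inactive means both scores lie inside the 99.7% bounds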
Target sequence (Q01959 whole entry, looked up): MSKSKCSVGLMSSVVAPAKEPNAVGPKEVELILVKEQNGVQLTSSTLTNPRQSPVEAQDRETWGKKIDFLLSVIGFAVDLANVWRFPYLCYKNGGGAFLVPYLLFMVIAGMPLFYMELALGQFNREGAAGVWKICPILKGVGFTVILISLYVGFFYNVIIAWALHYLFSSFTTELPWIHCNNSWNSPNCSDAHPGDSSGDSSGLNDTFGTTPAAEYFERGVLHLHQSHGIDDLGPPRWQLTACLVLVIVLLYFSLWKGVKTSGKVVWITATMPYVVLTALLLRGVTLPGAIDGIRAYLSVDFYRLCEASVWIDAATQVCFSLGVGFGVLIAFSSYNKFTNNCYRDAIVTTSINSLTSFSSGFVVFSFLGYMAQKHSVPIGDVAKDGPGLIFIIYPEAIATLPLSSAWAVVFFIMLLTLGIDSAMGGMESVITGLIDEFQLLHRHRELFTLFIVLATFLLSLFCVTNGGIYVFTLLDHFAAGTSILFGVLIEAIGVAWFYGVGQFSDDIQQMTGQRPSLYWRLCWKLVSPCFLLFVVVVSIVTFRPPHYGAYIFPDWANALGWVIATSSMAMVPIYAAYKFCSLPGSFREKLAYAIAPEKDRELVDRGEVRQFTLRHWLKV
PostGolgi ctrl – growth inhibition of yeast control strain, primary screen, counter-screen for post-Golgi transport modulator project | inhibition, % at 10 µM | 5% of 98,000 active | efflux-deficient yeast background strain, growth absorbance A615, 16 h
PostGolgi yeast – phenotypic screen on post-Golgi transport, primary screen. AID 739, 2007. post-Golgi transport phenotypic cell assay. 0.9% of 98,000 active. inhibition, % at 10 µM;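 further: yeast cells grown in 1536-well plates; yeast grown about 18 h at 30C before absorbance read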
Numbers stand for hits; i = inactive; nt = not tested or not shown. Sampled rows, rich in hits. Any-hit rate of the full collection: about 9.6%. Unless noted, no stated cut-off is given here; in the data, active means inhibition above about 30%; inactive means the rest.

SMILES | PLAP activator | Cav3 T inh | hDAT+cocaine | PostGolgi ctrl | PostGolgi yeast
O=S(=O)(NCCc1csc(-c2cccnc2)n1)c1ccc(Cl)s1 | i | i | i | i | i
COc1ccc2cc3cc(C(=O)NCCN4CCN(c5ccccc5F)CC4)oc3nc2c1 | i | i | i | 81 | i
Cc1cc(C)nc(N(C#N)CCOc2ccc(Cl)cc2)n1 | nt | i | i | nt | nt
O=C(NC(=S)NNC(=O)c1ccccc1[N+](=O)[O-])c1ccccc1 | nt | -8.4 | i | nt | nt
CCC(=O)Nc1nc2ccccc2n1CCN1CCOCC1 | i | nt | nt | i | i
Cn1c(-c2ccc3c(c2)OCO3)cc(=O)c2ccccc21 | nt | i | i | nt | nt
CCOC(=O)c1cn(Cc2ccccc2)c(C(=O)OC(C)(C)C)c1O | nt | i | i | nt | nt
O=C(COC(=O)C(Cc1ccccc1)NC(=O)c1ccco1)NC1CC1 (stereo not given) | i | i | i | i | i
CCCCNS(=O)(=O)c1ccc2nc(SCC(=O)c3ccccc3OC)[nH]c2c1 | 2.2 | i | i | i | i
CC1Cc2cc(/C(O)=C3\C(=O)C(=O)N(CCN(C)C)C3c3ccccc3F)ccc2O1 (stereo not given) | i | i | i | i | i
CCn1c(SCC(=O)N2CCCC(C)C2)nnc1-c1ccc(S(=O)(=O)N2CCN(C)CC2)cc1 (stereo not given) | 2 | nt | i | i | i
Cc1ccc(C(=O)NCCSC2CCCCC2)cc1S(=O)(=O)Nc1ccccc1 | i | -3.8 | i | i | i
COc1cc(C2C3C(=O)N(c4ccc(F)cc4)C(=O)C3ON2c2ccccc2)ccc1O (stereo not given) | i | i | -6.9 | i | i
Cn1cc([N+](=O)[O-])c(C(=O)Nc2ccn(Cc3c(F)c(F)cc(F)c3F)n2)n1 | nt | i | i | i | i
CC(C)N=c1scc(-c2ccco2)n1/N=C/c1ccc(O)c(O)c1 | nt | i | i | 55 | i
CC(C)(C)C(=O)/C=C(\N)c1ccccn1 | i | i | i | i | i
CCCOc1ccc(C(=O)NNC(=S)NC(C)=O)cc1 | i | i | i | 32 | 47
Cc1ccc(N2C(=O)c3ccc(C(=O)N4CCOCC4)cc3C2=O)cc1C | nt | i | i | nt | nt
O=C(c1ccc(F)cc1)N1CCCCC(Sc2nnnn2-c2ccccc2)C1=O (stereo not given) | i | i | i | 45 | i
COC(=O)c1cc(=O)nc2sc3cc(OC)ccc3n12 | nt | i | i | nt | nt
O=C(NCc1ccc2c(c1)OCO2)c1cc2ncc(Br)cn2n1 | i | i | -2.1 | i | i
O=C(Nc1ccccc1)c1ccc(NCc2cccnc2)c(S(=O)(=O)N2CCOCC2)c1 | i | i | -8 | i | i
CCc1ccc(CNCCNCC(C)O)cc1 (stereo not given) | i | i | i | i | i
Clc1ccc(OCCN2CCOCC2)cc1Cl | i | -4 | i | i | i
O=C(NC1CCCc2ccccc21)C1CCN(S(=O)(=O)c2cccc3nonc23)CC1 (stereo not given) | i | i | i | i | i
SMILES | PLAP activator | Cav3 T inh | hDAT+cocaine | PostGolgi ctrl | PostGolgi yeast
Cc1cc(Cl)c(S(=O)(=O)N2CCN(c3ccc(F)cc3)CC2)cc1OCC(=O)NC1CCCCC1 | i | -5.2 | i | i | i
COc1ccccc1-c1noc(CCC(=O)Nc2cccc(C(F)(F)F)c2)n1 | nt | -7.6 | i | i | i
c1csc(C(c2nnnn2C2CCCCC2)N2CCN(c3nc4ccccc4s3)CC2)c1 (stereo not given) | nt | -3.8 | i | nt | nt
FC(F)(F)c1cccc(Oc2nc(-c3ccccc3)nnc2C(F)(F)F)c1 | i | i | i | i | i
CCN(CC)CCCN1C(=O)C(O)=C(C(=O)c2cccs2)C1c1ccccn1 (stereo not given) | nt | i | i | nt | nt
CCOC(=O)CC(=O)CSc1ncnc2c1oc1ccccc12 | i | nt | nt | i | i
Cc1ccc(-n2c(Cc3cccn3C)nnc2SCC(=O)NCc2ccc3c(c2)OCO3)cc1 | i | -5 | i | 32 | i
CCn1c(SCC(=O)NCc2ccccc2)nc2ccccc2c1=O | i | i | i | i | i
O=C(Cn1c(C(=O)N2CCN(C3CCCC3)CC2)cc2sccc21)c1ccccc1 | i | i | 2.5 | i | i
O=C(NCc1ccccc1)c1c(F)c(F)c(F)c(F)c1F | i | i | i | i | i
C=CCSc1nnc(-c2ccccc2N=Cc2c(C)[nH]n(-c3ccccc3)c2=O)c(=O)[nH]1 | 2.2 | i | i | i | i
COC(=O)c1ccc(-n2cncn2)c(F)c1 | i | i | i | i | i
O=C1Cc2cccc3cccc1c23 | i | i | i | i | i
CC1C(=O)C(C)C(c2ccc3c(c2)OCO3)NC1c1ccc2c(c1)OCO2 (stereo not given) | i | i | i | 35 | i
O=C(Cn1nnc2c(cnn2-c2ccccc2)c1=O)N1CCN(c2ccccc2F)CC1 | i | i | i | 37 | i
Cc1ccc(S(=O)(=O)NCCCNC(=O)N2CCOCC2)cc1 | i | i | i | i | i
c1ccc(-c2ccccc2-c2nc(-c3cccnc3)no2)cc1 | i | -5 | i | 34 | 38
O=C(CSc1nc(N2CCCCC2)nc(N2CCCCC2)n1)c1ccccc1 | i | -4.2 | i | i | i
Cc1ccc(-c2noc(CCC(=O)Nc3ccc(C)cn3)n2)cc1 | i | i | i | i | i
O=C(Cn1nc(-c2ccccc2)c2ccccc2c1=O)Nc1ccccn1 | i | i | i | i | i
O=C(CSc1nccn1-c1cccc(Cl)c1)Nc1ccc2c(c1)OCCO2 | i | -3.7 | i | i | i
Cn1c(=O)c(Cc2ccccc2)c(O)c2ccccc21 | i | i | i | 49 | i
Cc1ccc2c(c1)c1c3n2CC(=C2C(=O)OC(C)(C)OC2=O)NC3CCC1 (stereo not given) | i | i | i | 51 | i
COCCN1Cc2cccc(C(=O)Nc3cc(C)cc(C)c3)c2C1=O | i | i | 1.8 | i | i
COc1ccc(N2CCCn3c2nc2c3c(=O)n(Cc3ccccc3F)c(=O)n2C)c(OC)c1 | i | i | i | i | i
SMILES | PLAP activator | Cav3 T inh | hDAT+cocaine | PostGolgi ctrl | PostGolgi yeast
O=S(=O)(Cc1ccccc1Cl)N1CCN(Cc2ccc3c(c2)OCO3)CC1 | i | i | i | 35 | 89
COc1ccccc1CN(Cc1ccco1)S(=O)(=O)c1ccc(-n2cnnn2)c(OC)c1 | i | i | i | 36 | i
COCCn1c(=NC(=O)CSCC(=O)NC2CCCCC2)sc2cc(OC)ccc21 | i | i | i | 48 | i
COC(=O)CC1=C(C(=O)OC)C(c2cccs2)C(C#N)=C(N)O1 (stereo not given) | i | i | i | i | i
CCCCc1ccc(S(=O)(=O)NCCc2ccncc2)cc1 | i | -3.6 | i | i | i
Cc1ccc(-c2noc(CCC(=O)NCCc3ccccc3Cl)n2)cc1 | i | i | i | i | i
Cc1sc2nc(SCC(=O)NCc3ccco3)n(-c3ccccc3)c(=O)c2c1C | i | i | i | i | i
CN1C(=O)/C(=C/c2cc(N=Nc3ccccc3)ccc2O)SC1=S | i | i | i | i | i
Brc1cccc(-c2n[nH]c(-c3ccccc3)n2)c1 | i | nt | nt | 43 | i
O=S(=O)(c1ccc(Oc2ccc(Cl)cc2)c(S(=O)(=O)N2CCCCC2)c1)N1CCCCC1 | i | -3.5 | i | i | i

Source: PubChem BioAssay
